Compounds with a hit are over-represented: about 2.7% of the library has one in this group of screens.
IDE cell inh: inhibits human insulin-degrading enzyme in HEK cells; FAbetaB cleavage, fluorescence polarization; inhibition, % at 5.59 µM; P14735; AID 434962; 320,000 compounds, 0.41% hits;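 active = percent inhibition above the average of all tested compounds plus 3 SD, set per screening campaign, cut at about 16% in these data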;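 also: IDE supplied by intact live HEK cells; FP after avidin binding of uncleaved biotin substrate so inhibition keeps polarization high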
IDE cell activ: boosts human insulin-degrading enzyme activity in HEK cells. P14735. AID 493087. FAbeta-B cleavage, fluorescence polarization; 0% vehicle, 100% cell-free pure enzyme wells. activation, % at 5.96 µM. 340,000 compounds, 0.073% hits;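 active = activation above the mean of all tested compounds plus 3 SD, set per screening campaign, cut at about 17% in these data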
CHT inh: inhibits the human high affinity choline transporter. Q9GZV3. CHT-expressing cells, membrane potential dye, choline response; active compounds read low. B-score at 10 µM. 310,000 compounds, 0.86% hits. AID 488975;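 active = B-score over 3 SD under the library average, and starting fluorescence ratio not unusually high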;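 also: choline stimulus applied at its EC90 after an EC20 pre-addition; B-score computed on integrated fluorescence ratio after choline addition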
Target sequence (Q9GZV3 whole entry, looked up): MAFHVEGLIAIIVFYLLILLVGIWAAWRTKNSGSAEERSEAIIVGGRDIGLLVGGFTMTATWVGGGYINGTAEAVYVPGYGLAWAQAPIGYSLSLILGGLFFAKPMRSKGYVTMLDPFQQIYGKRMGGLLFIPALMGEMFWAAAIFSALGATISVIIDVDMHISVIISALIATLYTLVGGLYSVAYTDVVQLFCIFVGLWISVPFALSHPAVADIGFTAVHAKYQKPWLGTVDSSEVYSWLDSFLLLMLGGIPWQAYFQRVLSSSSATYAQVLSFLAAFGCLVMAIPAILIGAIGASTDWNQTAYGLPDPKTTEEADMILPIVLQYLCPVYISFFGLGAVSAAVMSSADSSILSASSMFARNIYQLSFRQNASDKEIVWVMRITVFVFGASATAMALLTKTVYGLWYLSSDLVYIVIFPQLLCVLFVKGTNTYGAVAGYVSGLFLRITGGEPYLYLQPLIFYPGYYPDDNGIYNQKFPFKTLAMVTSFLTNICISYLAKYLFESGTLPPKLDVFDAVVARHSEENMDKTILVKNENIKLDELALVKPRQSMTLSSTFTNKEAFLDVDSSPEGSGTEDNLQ
TMEM16A inh: mouse TMEM16A channel inhibition, primary screen; 310,000 compounds, 1.2% hits; normalized B-score (activity score, 25-100; higher = stronger inhibition) at 10 µM; HEK293 TMEM16A/YFP iodide influx fluorescence, ionomycin; Q8BHY3;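 active = ratio plate-corrected score three or more library SD toward inhibition, starting fluorescence score within five deviations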;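 also: score derived from kinetic fluorescence span divided by baseline fluorescence per well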
CHT allo act: allosterically activates the human high affinity choline transporter; Q9GZV3; CHT-expressing cells, membrane potential dye, choline EC20; active compounds read high; LV-AA mutant CHT in HEK293 cells; B-score at 10 µM; 310,000 compounds, 0.49% hits; AID 488977;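 active = initial fluorescence not abnormally high and integrated response B-score, plate-corrected, over 3 SD above library mean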
ANO1 activ: activators or potentiators of mouse TMEM16A chloride channel; HEK293 TMEM16A/YFP-H148Q/I152L, iodide quench fluorescence; active compounds read low; Q8BHY3; 340,000 compounds, 0.3% hits; B-score at 10 µM;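 active = fluorescence-ratio B-score plate-corrected deviation score at least 3 library SD below zero, with starting fluorescence score within 5 deviations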;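 also: channel opened by trigger with iodide after compound preincubation; score built on the fluorescence ratio of max minus min over baseline; more negative score means more quench and so TMEM16A activation or potentiation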
CHT block conf: confirmation of human choline transporter CHT inhibitors; 2,400 compounds, 70% hits; CHT activity remaining % of control (active compounds read low), % at 10 µM; shares compounds with CHT inh; AID 493221; CHT-expressing cells, choline membrane potential dye; LV-to-AA substituted CHT, HEK293 cells;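 active = choline transporter activity left, mean of duplicates at 10 µM, below buffer-only control mean minus 3 SD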;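 also: depolarization triggered by choline at its EC90 following an EC20 pre-addition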
HEK293 MPD ctr: activity in parental HEK293 cells lacking CHT; 2,400 compounds, 4% hits; membrane potential dye, choline response; active = decrease or increase beyond buffer ±3SD; membrane potential ratio readout (active if shifted either direction beyond buffer ±3SD; no single direction) at 10 µM; AID 493222; shares compounds with CHT inh;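 also: parental cells lack the transporter so any hit is non-specific; ratio is peak minus trough fluorescence over baseline after EC90 choline challenge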
Each line names hits and unclear results; the compound was inactive in the other large screens (follow-up assays come after a bar, where shown).

Cc1nccn1CC1CCc2c(c3ccccc3n2C)C1=O (centres undefined)	CHT inh -6.7 | CHT block conf 7.4% | HEK293 MPD ctr inactive
Cc1nccn1C[C@@H]1CCc2c(c3ccccc3n2C)C1=O	CHT inh -5.7 | CHT block conf 12% | HEK293 MPD ctr inactive
CC/C(=C/c1sc2ccc(C)cc2[n+]1CCO)SC	none
CCN(CC)c1ccc(/C=N/NC(=O)c2ccco2)c(O)c1	CHT inh -5.2 | CHT block conf inactive | HEK293 MPD ctr inactive
CCCCCCCCCCCCN1[C@@H](CC(=O)O)c2cc(C(F)(F)F)ccc2S1(=O)=O	CHT inh -7.3, TMEM16A inh 100 | CHT block conf 44% | HEK293 MPD ctr inactive
O=C(CCc1ccc(S(=O)(=O)N2CCOCC2)cc1)N/N=C/c1ccc(O)c(O)c1O	CHT inh -12 | CHT block conf inactive | HEK293 MPD ctr inactive
C/C(=N/NS(=O)(=O)c1ccc(C)cc1C)c1c[nH]c2ccccc12	none (no result: IDE cell inh)
Cn1c(SCc2nc(-c3cccs3)no2)nnc1C1CCCCC1	CHT inh -7.2 | CHT block conf inactive | HEK293 MPD ctr inactive
N#CCSc1nc2sccc2c(=O)n1-c1ccccc1	CHT inh -5.5 | CHT block conf inactive | HEK293 MPD ctr inactive
O=C(NNC(=S)Nc1ccc(Cl)cc1)c1ccccc1OC(F)F	CHT inh -5.4 | CHT block conf 44% | HEK293 MPD ctr inactive
O=C(NCC1CCCO1)c1ccc(F)c2ccccc12 (centres undefined)	none
Cc1cc(OC(C)C(=O)NCc2cccnc2)c2c(C)cc(=O)oc2c1 (centres undefined)	none
Cc1nc(N2CCN(C)CC2)c2sc(=S)n(-c3ccccc3)c2n1	none
CCc1nnc(NS(=O)(=O)c2ccc(NC(=O)c3cc(Cl)ccc3Cl)cc2)s1	CHT inh -6.1 | CHT block conf 30% | HEK293 MPD ctr inactive
O=C1Nc2cc(C(=O)NCCCN3CCCC3)ccc2S/C1=C\c1ccccc1	CHT inh -11 | CHT block conf 24% | HEK293 MPD ctr inactive
O=c1[nH]cnc2c1ncn2-c1ccc(N(CCO)CCO)cc1	none (no result: IDE cell inh, CHT inh, TMEM16A inh, CHT allo act)
CCOC(=O)C1CCCN(S(=O)(=O)CCNC(=O)c2cccc(OC)c2)C1 (centres undefined)	none
CC(Sc1nnc(Nc2ccccc2F)s1)C(=O)NC1CC1 (centres undefined)	none (no result: CHT inh, TMEM16A inh, CHT allo act)
CCOC(=O)c1nnn2c1nc(N1CCCCC1)c1ccccc12	none
CC(SCC(=O)O)c1nc2ccccc2[nH]1 (centres undefined)	CHT inh -5.7 | CHT block conf inactive | HEK293 MPD ctr inactive
Cc1c(NC(=S)NC(=O)c2ccc(-c3ccc(Cl)cc3)o2)cccc1C(=O)O	CHT inh -8.8 | CHT block conf 55% | HEK293 MPD ctr inactive
O=C(NCCCN1CCCC1)c1ccc2c(c1)N(Cc1ccccc1)CCS2	CHT inh -5.4 | CHT block conf 36% | HEK293 MPD ctr 4
CCNc1cc(Cl)nc(SC)n1	CHT inh -14 | CHT block conf -6.5% | HEK293 MPD ctr inactive
COc1ccccc1NS(=O)(=O)c1ccc(O)c(C(=O)OCC(=O)c2ccc(Cl)cc2Cl)c1	CHT inh -5.3 | CHT block conf 62% | HEK293 MPD ctr inactive
Cn1c(CN2CCN(CCO)CC2)c(C#N)c2ccccc21	CHT inh -5.3 | CHT block conf 41% | HEK293 MPD ctr inactive
CCCCCCn1c(N(CC)CC)nc2c1c(=O)[nH]c(=O)n2C	CHT inh -6.4 | CHT block conf inactive | HEK293 MPD ctr inactive
COc1ccc(/C=C2\Oc3cc(OC(=O)N4CCOCC4)ccc3C2=O)cc1	none
Cc1occc1C(=O)Nc1nnc(C(F)(F)F)s1	none
O=C(CCCO)c1ccc2c(c1)OCCO2	none
Cc1ccccc1CNc1ccc(C(CC(N)=O)NC(=O)c2ccccc2)cc1[N+](=O)[O-] (centres undefined)	CHT inh -5.4 | CHT block conf inactive | HEK293 MPD ctr inactive
O=C(CCCSc1nc2ccccc2s1)NC1=NCCS1	CHT inh -15 | CHT block conf 4.3% | HEK293 MPD ctr inactive
CCC(CC)Nc1ccc(C(CC(N)=O)NC(=O)c2ccccc2)cc1[N+](=O)[O-] (centres undefined)	CHT inh -5.1 | CHT block conf 41% | HEK293 MPD ctr inactive
CC1=N/C(=C\c2ccc(OC(C)C)cc2)C(=O)N1c1ccc(C(=O)O)cc1	none
CCc1nnc(NS(=O)(=O)c2ccc(NC(=O)COc3ccc4ccccc4c3)cc2)s1	CHT inh -5.8 | CHT block conf inactive | HEK293 MPD ctr inactive
OCc1ccccc1OCCOc1ccc(Cl)c2cccnc12	CHT inh -9.7 | CHT block conf 44% | HEK293 MPD ctr inactive
CCOC(=O)C1=C(COC(=O)CCOc2cc(C)ccc2C)NC(=O)NC1C (centres undefined)	none (no result: CHT inh, TMEM16A inh, CHT allo act)
NC(=O)CC(NC(=O)c1ccc(Br)cc1)c1ccc(N2CCCCCCC2)c([N+](=O)[O-])c1 (centres undefined)	CHT inh -5.3 | CHT block conf 65% | HEK293 MPD ctr inactive
COc1ccc(OCC(=O)NC(=S)Nc2ccccc2F)cc1	CHT inh -5.2 | CHT block conf 59% | HEK293 MPD ctr inactive
Cc1cc(NC(=O)COC(=O)C2CCN(C(=O)c3ccc(Cl)cc3)CC2)no1	none
Cc1ccc(S(=O)(=O)N(OCc2ccccc2)C(C)C(=O)O)cc1 (centres undefined)	none (no result: IDE cell activ)
COc1ccc(-c2csc3ncnc(NCCCO)c23)cc1	CHT inh -5.8 | CHT block conf 59% | HEK293 MPD ctr inactive
O=C(CC1CCCCC1)c1c(O)c2ccccc2oc1=O	CHT inh -7.4 | CHT block conf 44% | HEK293 MPD ctr 4.6
CC(C)c1ccc(O)c(NC(=O)c2ncn[nH]2)c1	none
CC(Oc1ccc(Cl)cc1Cl)c1nc(-c2ccccn2)no1 (centres undefined)	none
O=C(O)Cn1cc2c(n1)CCCCC2	none
O=C(CNC(=O)c1ccc(Cl)cc1Cl)OCC(=O)c1ccc2c(c1)OCCO2	CHT inh -6.7 | CHT block conf 66% | HEK293 MPD ctr inactive
CC[C@]12c3[nH]c4ccccc4c3CCN1C(=O)C(CC(=O)NCc1ccc(OC)c(OC)c1)C[C@@H]2C(=O)N1CCN(C(=O)C2CC2)CC1 (some centres undefined)	none (no result: CHT inh, TMEM16A inh, CHT allo act, ANO1 activ)
CCOc1cccc2sc(N(CCN(C)C)C(=O)c3ccc4c(c3)OCCO4)nc12	CHT inh -8.4 | CHT block conf 19% | HEK293 MPD ctr inactive
NC(=O)Nc1ccc(C(=O)OCC(=O)Nc2cccc(S(=O)(=O)NC3=NCCCCC3)c2)cc1	none
CN(C)CCN(C(=O)c1ccc2c(c1)CCCC2)c1nc2c(F)cccc2s1	none
Cc1cccc(OCCOC(=O)c2c(-c3ccccc3)noc2C)c1	CHT inh -5.4 | CHT block conf inactive | HEK293 MPD ctr inactive

Screening data deposited in PubChem BioAssay by several laboratories.
